Hits are enriched below; roughly 2.6% of the tested compounds scored in any of these assays.
p53 PUMA act: re-activators of the mutant p53 pathway; SW480 PUMA-promoter luciferase, p53 mutant reactivation; activation, % at 9.98 µM; 28,000 compounds, 1.5% hits; in the data active means activation above about 52%
mut p53 SMM: binds human mutant p53 on microarray; 17,000 compounds, 0.4% hits; calls only; AID 624136; small molecule microarray binding, anti-GST fluorescence;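 active means compounds whose four printed spots each glow above background more than chance allows, each with a p-value under 7%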
Myc binder: binds human c-Myc on microarray | P01106 | calls only | 17,000 compounds, 1.5% hits | AID 624141 | small molecule microarray, His-c-Myc binding, anti-His fluorescence;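 active means spot fluorescence over background with P-value below 7% in all four replicate spots, showing protein binding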;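 further: score is binary with 100 for all four spots passing and 0 otherwise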
NFkB SMM: NF-kappa-B p105 (human) binding; P19838; Small molecule microarray, anti-His fluorescence binding; calls only; 17,000 compounds, 1.3% hits;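 active means spot fluorescence over background significantly raised, with a chance value under 7% in all four replicate spots of the compound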;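 further: probe protein is his-tagged human p50 processed subunit at 1 µg/ml; raw spot fluorescence signals with no normalization applied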
Target sequence (P19838 1-433 limits assumed): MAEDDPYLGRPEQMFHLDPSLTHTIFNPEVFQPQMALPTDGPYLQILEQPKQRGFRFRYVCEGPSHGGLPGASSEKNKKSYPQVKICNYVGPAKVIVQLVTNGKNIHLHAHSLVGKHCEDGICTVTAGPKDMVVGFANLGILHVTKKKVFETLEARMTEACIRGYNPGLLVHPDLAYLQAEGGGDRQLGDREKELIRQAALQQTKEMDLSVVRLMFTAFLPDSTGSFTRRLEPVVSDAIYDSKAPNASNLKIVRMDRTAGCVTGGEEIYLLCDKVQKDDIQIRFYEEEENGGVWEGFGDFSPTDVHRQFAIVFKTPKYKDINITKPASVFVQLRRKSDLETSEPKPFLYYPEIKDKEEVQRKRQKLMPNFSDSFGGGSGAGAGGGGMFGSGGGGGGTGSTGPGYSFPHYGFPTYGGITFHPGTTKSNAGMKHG
STAT3 binder: binds human STAT3 on microarray; P40763; Small molecule microarray, His-STAT3 binding, anti-His fluorescence; calls only; 17,000 compounds, 0.2% hits;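 active means compounds whose four printed spots each show fluorescence over background unusually high for their array block, chance value under 7%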
The depositor's hits bear a star; i = inactive; . = not tested or not shown; + = active, no number.

SMILES	p53 PUMA act	mut p53 SMM	Myc binder	NFkB SMM	STAT3 binder
CC1(C)O[C@H]2CC(=O)OC[C@@]23[C@H]1CC(=O)[C@@]1(C)C2=CC(=O)O[C@@H](c4ccoc4)[C@]2(C)CC[C@@H]13	-5	i	+	+	i
C=CCN1C(=O)/C(=C2\SC(N3CCCCC3)=NC2=O)c2ccccc21	68*	.	.	.	.
CC(C)C(NS(=O)(=O)c1ccc(F)c(Cl)c1)C(=O)O (stereo not drawn)	5	.	.	.	.
O=C(COc1ccc(Cl)cc1CO)Nc1ccc(F)cc1	69*	i	i	i	i
Cc1cc(Cl)cc(Cl)c1OCC(=O)Nc1ccccc1[N+](=O)[O-]	10	.	.	.	.
O=C(COc1ccc([N+](=O)[O-])cc1)Nc1cccc(O)c1	117*	.	.	.	.
O=C(O)CCC(=O)Nc1ccc(Br)c(Cl)c1	-11	i	i	i	i
C[C@H](CO)N1C[C@H](C)[C@H](CN(C)S(=O)(=O)c2cccs2)OCCCC[C@H](C)Oc2ccc(NC(=O)c3ccncc3)cc2C1=O	-11	i	i	+	i
C[C@@H]1CN([C@H](C)CO)C(=O)c2cccc(NC(=O)Nc3ccc(C(F)(F)F)cc3)c2O[C@H]1CN(C)C(=O)NC1CCCCC1	-16	i	+	+	+
CCN(CC)CCNc1ncnc2scc(-c3ccc(F)cc3)c12	-7	i	i	i	i
C[C@@H]1CN([C@@H](C)CO)C(=O)Cc2cc(NC(=O)Cc3cn(C)c4ccccc34)ccc2O[C@@H]1CN(C)CC1CC1	-6	i	i	i	i
O=C(COc1ccc(Cl)cc1Cl)Nc1ncccn1	48	.	.	.	.
Cc1ccc(Cl)cc1NC(=O)C(C)n1cc([N+](=O)[O-])cn1 (stereo not drawn)	3	.	.	.	.
O=C(COc1ccccc1)Nc1cccc(-c2nc3c(ccc4ccccc43)o2)c1	-1	i	i	i	i
C[C@@H]1CN([C@@H](C)CO)C(=O)c2cccc(NC(=O)Nc3ccc(C(F)(F)F)cc3)c2O[C@H]1CN(C)S(=O)(=O)c1cn(C)cn1	20	i	+	+	i
CCc1ccc(CCC(=O)Nc2ccc(C)c(C)c2)o1	71*	.	.	.	.
O=C1O[C@@H](c2ccccc2)[C@@H](c2ccccc2)N2[C@@H](c3ccc(O)cc3)[C@]3(C(=O)Nc4ccccc43)[C@@H](C(=O)N3CCCCCCC3)[C@H]12	.	i	i	i	i
O=C(COc1ccc(Br)cc1)Nc1cccc(-c2nc3ncccc3o2)c1	73*	.	.	.	.
Cc1cc(NC(=O)c2nn3cccnc3c2Cl)no1	5	i	i	i	i
O=C(COc1cccc2ccccc12)Nc1cc([N+](=O)[O-])ccc1O	67*	.	.	.	.
COc1c(Cl)cc(Cl)cc1CNCCNCC(C)O (stereo not drawn)	19	+	i	i	+
COc1ccccc1NC(=O)c1c(C)nc(Nc2nc3ccccc3o2)nc1C	18	i	i	i	i
CC1CCc2c(sc(NC(=O)c3nc4ncccn4n3)c2C(N)=O)C1 (stereo not drawn)	59*	.	.	.	.
CC(C)n1cnc2c(Nc3cccc(Cl)c3)nc(NCCO)nc21	5	i	i	i	i
C=CC(C)(O)CC/C=C(\C)C(=O)OC1C2OC2(C)C2C(OC3OC(COC4OC(CO)C(O)C(O)C4O)C(O)C(O)C3O)OC=CC12O (stereo not drawn)	-9	i	i	i	i
SMILES	p53 PUMA act	mut p53 SMM	Myc binder	NFkB SMM	STAT3 binder
C[C@@H]1CN([C@H](C)CO)C(=O)c2cc(NC(=O)Nc3ccc4c(c3)OCO4)ccc2O[C@@H](C)CCCCO[C@@H]1CN(C)C(=O)c1ccccc1	1	i	i	i	i
C[C@H]1CCCCO[C@H](CN(C)C(=O)CCC(F)(F)F)[C@@H](C)CN([C@@H](C)CO)C(=O)c2cc(NC(=O)CCC(F)(F)F)ccc2O1	1	i	i	i	i
C[C@@H]1CN([C@@H](C)CO)C(=O)c2cc(NC(=O)C3CCCCC3)ccc2O[C@@H](C)CCCCO[C@@H]1CN(C)C(=O)C1CCCCC1	.	i	+	+	i
COC(=O)c1cn(CCCNC(=O)[C@H](Cc2ccccc2)NS(=O)(=O)c2ccc(C)cc2)nn1	.	i	i	i	i
Cc1cc2nc(SCc3ccccc3C#N)[nH]c2cc1C	68*	.	.	.	.
CC(C)=CCc1c(O)c(CC=C(C)C)c2c(c1O)C(=O)CC(c1ccccc1)O2 (stereo not drawn)	-24	i	+	i	i
Cc1cc(OCC(=O)Nc2cccc(-c3nc4ccccc4o3)c2C)cc(C)c1Cl	-4	.	.	.	.
CSc1ccccc1NC(=O)C(C)NS(=O)(=O)c1ccc(C)cc1 (stereo not drawn)	-3	.	.	.	.
Cc1nn(C(C)C(=O)Nc2ccc(F)c(Cl)c2)c(C)c1[N+](=O)[O-] (stereo not drawn)	22	.	.	.	.
C[C@H]1CN([C@@H](C)CO)C(=O)c2cc(NS(=O)(=O)c3cn(C)cn3)ccc2O[C@H]1CN(C)C(=O)NC1CCCCC1	12	i	i	i	i
CCc1ccc(OCC(=O)Nc2ccccc2C#N)cc1	64*	.	.	.	.
COc1ccc(CN(C)C[C@H]2OCCCC[C@H](C)Oc3ccc(NC(=O)Nc4c(C)noc4C)cc3C(=O)N([C@H](C)CO)C[C@@H]2C)cc1	17	i	+	i	i
COC(=O)[C@H]1CC[C@H](OC(C)=O)[C@]2(C)CC[C@@H](C(C)C)[C@@H](OC(=O)/C=C/c3ccccc3)C12 (stereo partly drawn)	0	i	+	+	i
C[C@H]1CCCCO[C@H](CN(C)Cc2ccncc2)[C@@H](C)CN([C@@H](C)CO)C(=O)c2cc(NC(=O)Nc3ccccc3)ccc2O1	-2	i	i	i	i

Screening data as filed in PubChem.
